# PubChem BioAssay
# Biological target: Concanavalin-A (Canavalia ensiformis) (UniProt P02866)
# Assay: compounds binding concanavalin A lectin – biochemical, small-molecule microarray, Alexa647 label, 635 nm, artefact control for SMM control protein annotation, primary screen (AID 1127);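 also: z combines 667 nm emission intensity with signal-to-noise across three replicate slides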
# Conditions: ConA-A647 binding fluorescence, higher = more signal
# Chain of Concanavalin-A (Canavalia ensiformis) (P02866 whole entry, looked up): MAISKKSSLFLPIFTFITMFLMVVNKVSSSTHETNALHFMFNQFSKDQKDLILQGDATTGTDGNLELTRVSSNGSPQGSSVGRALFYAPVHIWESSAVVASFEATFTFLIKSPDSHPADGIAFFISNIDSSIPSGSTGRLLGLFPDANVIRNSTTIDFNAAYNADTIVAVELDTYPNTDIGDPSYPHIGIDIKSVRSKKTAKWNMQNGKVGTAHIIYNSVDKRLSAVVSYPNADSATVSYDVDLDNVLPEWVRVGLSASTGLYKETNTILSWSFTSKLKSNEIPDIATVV
row,SMILES,composite z-score
1,COC(=O)[C@@]1(Cc2ccccc2N=[N+]=[N-])N=C(c2ccc(OCCCO)cc2)O[C@H]1c1ccccc1CN=[N+]=[N-],0.456
2,O=C(NCc1ccccc1)c1ccc(Br)cc1[N+](=O)[O-],0.899
3,C=C(COC)/C(=C/C[C@H](OC(C)=O)c1ccc(OCCO)cc1)c1cnc2ccccc2c1,1.05
4,COc1cc2c(cc1OC)CN(C(=O)[C@H]1[C@@H]3C(=O)O[C@@H](c4ccccc4)[C@@H](c4ccccc4)N3[C@@H](c3ccccc3OCCO)[C@]13C(=O)Nc1ccc(C#CC4(O)CCCCCC4)cc13)CC2,1.13
5,COCCOC(=O)N1C(=O)[C@@]2(c3cc(C#CCCO)ccc31)[C@H](c1ccc(O)cc1)N1[C@H](c3ccccc3)[C@H](c3ccccc3)OC(=O)[C@H]1[C@@H]2C(=O)Nc1nc2ccccc2s1,1.17
6,CC[C@H]1C2=C3C(CC[C@H]4C(OC)OC[C@](C)([C@@H]34)N(C(=O)OC(C)(C)C)C2)C(CO)C1CO (stereo partly specified),1.16
7,CN(C)C(=O)[C@@]1(Cc2ccccc2N=[N+]=[N-])N=C(c2ccc(OCCCO)cc2)O[C@H]1c1ccccc1CN=[N+]=[N-],1.2
8,CC(C)[C@H]1NC(=O)[C@@]23C(=O)N[C@@H](Cc4ccccc4)C2[C@H](C)[C@@]2(C)O[C@H]2C3/C=C/C/C=C\CNC(=O)[C@H](C)NC1=O (stereo partly specified),-0.671
9,O=C1c2ccccc2[C@](Cc2ccccc2I)(C(=O)NCc2ccccc2)[C@H](c2ccc(CO)cc2)N1Cc1ccccc1C(F)(F)F,-0.32
10,O=C1c2ccccc2[C@](Cc2ccccc2I)(C(=O)NCC(F)(F)F)[C@H](c2ccc(CO)cc2)N1Cc1ccccc1C(F)(F)F,0.609
11,CCC1=C2CN(Cc3ccccc3Br)[C@@H]([C@@H](O)Cc3ccccc3)C2C=CCC1 (stereo partly specified),0.646
12,C=CCc1cccc([C@H]2N[C@H](C(=O)O)CC[C@@H]2C)c1,0.0607
13,COC(=O)C1=CC(c2ccc(CO)cc2)=CC(c2cccs2)N(Cc2cccc(OC(F)(F)F)c2)C=C1C(=O)OC (stereo unspecified),1.18
14,C=C(CCCC)C(=O)CC[C@@H](OC(=O)c1cccnc1)c1cccc(OCCO)c1,-0.158
15,CO[C@H]1COC(=O)[C@H](Cc2ccccc2)NC(=O)CC=C[C@@H](C)[C@H](OC)COC(=O)CC=C[C@@H]1C,0.296
16,COCCOC(=O)N1C(=O)[C@@]2(c3cc(C#CCC(C(=O)OC)C(=O)OC)ccc31)[C@H](C(=O)N1CCN(c3ncccn3)CC1)[C@H]1C(=O)O[C@H](c3ccccc3)[C@H](c3ccccc3)N1[C@@H]2c1ccc(O)cc1,1.01
17,CCCC=C(CCC)[C@@H](NS(=O)(=O)c1cccc(C(F)(F)F)c1)c1ccc(C(=O)OC)cc1,0.804
18,NC(=O)[C@H]1[C@@H]2C(=O)O[C@@H](c3ccccc3)[C@@H](c3ccccc3)N2[C@@H](c2ccc(O)cc2)[C@]12C(=O)Nc1ccc(C#CCCO)cc12,-1.78
19,O=C(O)[C@@H]1Cc2c([nH]c3ccccc23)[C@@H](c2ccccc2)N1,0.813
20,COc1cc2c(cc1OC)CN(C(=O)[C@@H]1[C@H]3C(=O)O[C@H](c4ccccc4)[C@H](c4ccccc4)N3[C@H](c3ccccc3OCCO)[C@@]13C(=O)Nc1ccccc13)CC2,0.997
21,CCCC=C(CCC)[C@@H](NS(=O)(=O)c1ccc(-c2ccccc2)cc1)c1ccc(C(=O)OC)cc1,0.115
22,O=C/C=C/c1ccccc1Cl,0.0241
23,[N-]=[N+]=NCc1ccccc1[C@H]1OC(c2ccc(OCCCO)cc2)=N[C@@]1(Cc1ccccc1N=[N+]=[N-])C(=O)NCc1ccccc1,1.12
24,O=C1c2ccccc2[C@](Cc2ccccc2I)(C(=O)O)[C@H](c2ccc(CO)cc2)N1C1CCCCC1,1.21
25,C=CCC(OC(C)=O)[C@@H]1[C@@H](N(Cc2cc3ccccc3o2)C(=O)Cc2ccc(F)cc2)c2cc(OCCCO)ccc2N1C(=O)c1ccc(-c2ccccc2)cc1 (stereo partly specified),-0.764

# Tested on: not listed separately
# Assay: compounds binding Alexa647 anti-His antibody – biochemical, small-molecule microarray, 635 nm fluorescence, artefact control for SMM control protein annotation, primary screen (AID 1128);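 also: score merges feature fluorescence with signal-to-noise for each printed compound spot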
# Conditions: higher = more signal
row,SMILES,composite z-score
1,C=CCc1cccc([C@@H]2[C@@H](C)CC[C@H]3C(=O)N4[C@H](c5cccc(CC=C)c5)[C@@H](C)CC[C@H]4C(=O)N23)c1,0.22
2,CCCCCCc1nc(C2CC2)c(C)c2c1[Si](C(C)C)(C(C)C)OC2,-0.095
3,CC(C)(C)OC(=O)CC[C@]1(C(=O)NCCN2CCOCC2)N=C(c2ccc(OCCCO)cc2)O[C@H]1c1ccccc1CN=[N+]=[N-],2.63
4,CCOC(=O)C[C@H]1[C@H](OC(=O)c2ccccc2-c2ccccc2)[C@@H](NC(=O)c2ccc(-c3ccccc3)cc2)c2cc(OCCCO)ccc2N1C(=O)Cc1ccc(OC)cc1,-0.293
5,C=CCN1C(=O)[C@@]2(Cc3ccccc3)N=C(c3ccc(OCCCO)cc3)O[C@H]2c2ccccc21,1.69
6,C=CCC(OC(C)=O)[C@@H]1[C@@H](N(Cc2cc3ccccc3o2)C(=O)c2ccc(C)cc2)c2cc(OCCCO)ccc2N1C(=O)c1ccc2ccccc2n1 (stereo partly specified),-0.88
7,C=C(C(=O)CC[C@H](OC(=O)c1ccccc1-c1ccccc1C(=O)O)c1ccc(CO)o1)C(C)C,2.61
8,O=C(CS)NCCCCCNC(=O)[C@H]1C[C@H]2C(=O)N3CCC[C@H]3C(=O)N2[C@H]1c1ccc(O)cc1,0.215
9,N#Cc1ccc(NN2C(C(O)CCc3ccccc3)C=CC3C(=O)N(c4ccccc4)C(=O)C32)cc1 (stereo unspecified),1.31
10,O=[N+]([O-])c1ccc(C[n+]2ccc3ccc(O)cc3c2)o1,0.0131
11,Cc1ccc(S[C@]2(C(=O)NC(C)C)CC(=O)N(Cc3cc(C(F)(F)F)cc(C(F)(F)F)c3)[C@@H]2c2ccc(CO)cc2I)cc1,2.87
12,COC(=O)[C@@]1(Cc2ccccc2N=[N+]=[N-])N=C(c2ccc(OCCCO)cc2)O[C@H]1c1ccccc1CN=[N+]=[N-],1.65
13,O=C(NCc1ccccc1)c1ccc(Br)cc1[N+](=O)[O-],-0.26
14,C=C(COC)/C(=C/C[C@H](OC(C)=O)c1ccc(OCCO)cc1)c1cnc2ccccc2c1,-0.418
15,COc1cc2c(cc1OC)CN(C(=O)[C@H]1[C@@H]3C(=O)O[C@@H](c4ccccc4)[C@@H](c4ccccc4)N3[C@@H](c3ccccc3OCCO)[C@]13C(=O)Nc1ccc(C#CC4(O)CCCCCC4)cc13)CC2,2.85
16,COCCOC(=O)N1C(=O)[C@@]2(c3cc(C#CCCO)ccc31)[C@H](c1ccc(O)cc1)N1[C@H](c3ccccc3)[C@H](c3ccccc3)OC(=O)[C@H]1[C@@H]2C(=O)Nc1nc2ccccc2s1,0.607
17,CC[C@H]1C2=C3C(CC[C@H]4C(OC)OC[C@](C)([C@@H]34)N(C(=O)OC(C)(C)C)C2)C(CO)C1CO (stereo partly specified),2.26
18,CN(C)C(=O)[C@@]1(Cc2ccccc2N=[N+]=[N-])N=C(c2ccc(OCCCO)cc2)O[C@H]1c1ccccc1CN=[N+]=[N-],2.23

row,SMILES,composite z-score
1,CC(C)[C@H]1NC(=O)[C@@]23C(=O)N[C@@H](Cc4ccccc4)C2[C@H](C)[C@@]2(C)O[C@H]2C3/C=C/C/C=C\CNC(=O)[C@H](C)NC1=O (stereo partly specified),0.661
2,O=C1c2ccccc2[C@](Cc2ccccc2I)(C(=O)NCc2ccccc2)[C@H](c2ccc(CO)cc2)N1Cc1ccccc1C(F)(F)F,-0.77
3,O=C1c2ccccc2[C@](Cc2ccccc2I)(C(=O)NCC(F)(F)F)[C@H](c2ccc(CO)cc2)N1Cc1ccccc1C(F)(F)F,0.722
4,CCC1=C2CN(Cc3ccccc3Br)[C@@H]([C@@H](O)Cc3ccccc3)C2C=CCC1 (stereo partly specified),1.23
5,C=CCc1cccc([C@H]2N[C@H](C(=O)O)CC[C@@H]2C)c1,0.7
6,COC(=O)C1=CC(c2ccc(CO)cc2)=CC(c2cccs2)N(Cc2cccc(OC(F)(F)F)c2)C=C1C(=O)OC (stereo unspecified),2.15
7,C=C(CCCC)C(=O)CC[C@@H](OC(=O)c1cccnc1)c1cccc(OCCO)c1,0.419
8,CO[C@H]1COC(=O)[C@H](Cc2ccccc2)NC(=O)CC=C[C@@H](C)[C@H](OC)COC(=O)CC=C[C@@H]1C,0.809
9,COCCOC(=O)N1C(=O)[C@@]2(c3cc(C#CCC(C(=O)OC)C(=O)OC)ccc31)[C@H](C(=O)N1CCN(c3ncccn3)CC1)[C@H]1C(=O)O[C@H](c3ccccc3)[C@H](c3ccccc3)N1[C@@H]2c1ccc(O)cc1,1.55
10,CCCC=C(CCC)[C@@H](NS(=O)(=O)c1cccc(C(F)(F)F)c1)c1ccc(C(=O)OC)cc1,0.54
11,NC(=O)[C@H]1[C@@H]2C(=O)O[C@@H](c3ccccc3)[C@@H](c3ccccc3)N2[C@@H](c2ccc(O)cc2)[C@]12C(=O)Nc1ccc(C#CCCO)cc12,2.14
12,O=C(O)[C@@H]1Cc2c([nH]c3ccccc23)[C@@H](c2ccccc2)N1,0.247
13,COc1cc2c(cc1OC)CN(C(=O)[C@@H]1[C@H]3C(=O)O[C@H](c4ccccc4)[C@H](c4ccccc4)N3[C@H](c3ccccc3OCCO)[C@@]13C(=O)Nc1ccccc13)CC2,2.5
14,CCCC=C(CCC)[C@@H](NS(=O)(=O)c1ccc(-c2ccccc2)cc1)c1ccc(C(=O)OC)cc1,0.5
15,O=C/C=C/c1ccccc1Cl,-0.761
16,[N-]=[N+]=NCc1ccccc1[C@H]1OC(c2ccc(OCCCO)cc2)=N[C@@]1(Cc1ccccc1N=[N+]=[N-])C(=O)NCc1ccccc1,0.859
17,O=C1c2ccccc2[C@](Cc2ccccc2I)(C(=O)O)[C@H](c2ccc(CO)cc2)N1C1CCCCC1,1.52
18,C=CCC(OC(C)=O)[C@@H]1[C@@H](N(Cc2cc3ccccc3o2)C(=O)Cc2ccc(F)cc2)c2cc(OCCCO)ccc2N1C(=O)c1ccc(-c2ccccc2)cc1 (stereo partly specified),-1.6
